From PubChem BioAssay (Tox21) come the findings set out here.

Each structure is given as a SMILES string. Calls of active or inactive are those of the source. Entries that show only a call come without a potency. Calls follow the shape of the full dose curve.
Potency is read from the fitted curve at half-maximal effect.

Sequence of Gonadotropin-releasing hormone receptor (Homo sapiens) (P30968 whole entry, looked up): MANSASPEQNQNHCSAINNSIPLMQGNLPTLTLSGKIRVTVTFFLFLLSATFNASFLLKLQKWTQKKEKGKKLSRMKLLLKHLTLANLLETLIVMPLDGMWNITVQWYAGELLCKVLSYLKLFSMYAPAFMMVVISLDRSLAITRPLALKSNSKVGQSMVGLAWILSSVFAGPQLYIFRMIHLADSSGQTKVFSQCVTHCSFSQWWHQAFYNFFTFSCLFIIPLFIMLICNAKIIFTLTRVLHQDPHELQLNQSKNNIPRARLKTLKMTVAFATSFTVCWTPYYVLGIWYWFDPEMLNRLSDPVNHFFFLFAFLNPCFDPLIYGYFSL

This assay has as its target Gonadotropin-releasing hormone receptor (Homo sapiens) (UniProt P30968). The assay is described as follows: Human gonadotropin-releasing hormone receptor (GnRHR) small molecule agonists, calcium flux assay in GnRHR-HEK293 cells (AID 1920063). Also: nearly all actives have a fitted effect of over 35% in size. The note with it: calcium flux fluorescence, agonist mode; series mostly up to 57.6 µM. The text has this: National Center for Advancing Translational Sciences [NCATS]
Division of Preclinical Innovation [DPI]
U.S. Environmental Protection Agency [EPA]
National Institutes of Environmental Health Sciences [NIEHS]
National Toxicology Program [NTP]
U.S. Food and Drug Administration [FDA]
Gonadotropin-releasing hormone receptor (GnRHR) is a G-protein-coupled receptor (GPCR) and acts (through phospholipase C) to increase intracellular inositol trisphosphate and then release intracellular calcium stores. Cell-based GnRHR-Hek293 calcium influx assay is using HEK293 cells that have been genetically engineered to express the human GnRHR, which activity can be measured by calcium signaling. A compound/drug can activate (agonist) GnRHR that can be monitored by levels of intracellular calcium.
GnRHR-HEK293 cells developed by Codex Corp contain human GnRHR reporter gene, which was stably integrated into HEK 293 cells. The compound activation can be detected by fluorescence intensity via calcium flux assay. This cell line has been used to screen the Tox21 10K compound library to identify GnRHR agonists.
GnRHR-Hek293 cells were dispensed at 1500cells/4uL/well in 1536-well black wall/clear bottom plates using a multidrop dispenser. After the assay plates were incubated at a 37 C/5% CO2 incubator for 18 hours, 4 uL of Calcium Dye Solution was added to each well. The plates were incubated at 37 C for 1 hour. For agonist mode, 23 nL of compounds dissolved in DMSO, positive controls or DMSO only was transferred to the assay plate by a pin tool station. The fluorescence intensity in the plates was measured using FDSS 7000EX kinetic plate reader with a filter set of Ex/Em=480/540 for 3 min at 1 sec intervals. Each test compound was measured at 15 concentrations and in triplicates.
(Calcium flux is commonly read through the fluorescence of an indicator in the cells.)
Turning to `C[C@@H](N)[C@@H](O)c1ccccc1`, the Potency entry is “inactive”.

As to `O=C(N[C@H]1N=C(c2ccccc2F)c2cccc3c2N(CC3)C1=O)c1cc2ccccc2[nH]1`, the Potency result is “inactive”.

Regarding `NC(=S)C(N)=S`, the Potency result was “inactive”.

Regarding `N#Cc1c(Cl)cccc1Cl`, the Potency result is “inactive”.

Consider `COP(N)(=S)OC`, for which the Potency entry is “inactive”.

Turning to `NS(=O)(=O)C(F)(F)C(F)(F)C(F)(F)C(F)(F)C(F)(F)C(F)(F)C(F)(F)C(F)(F)F`, the Potency result was “inactive”.

Turning to `O=CC(Br)(Br)Br`, the Potency result is “inactive”.

Turning to `Cc1nnc(-c2ccccc2)c(=O)n1N`, the Potency result is “inactive”.

For `CCOc1nc(C(Cl)(Cl)Cl)ns1`, the Potency result is “inactive”.

As to `NCC1(CC(=O)O)CCCCC1`, the Potency result was “inactive”.

On to `CN1COCN(Cc2cnc(Cl)s2)/C1=N\[N+](=O)[O-]`, for which the Potency result is “inactive”.

Consider `C[C@H]1CC[C@@H]2[C@@H](C)[C@H]3[C@H](C[C@H]4[C@@H]5CC=C6CC(O[C@@H]7O[C@H](CO)[C@H](O)[C@H](O[C@@H]8O[C@H](CO)[C@@H](O)[C@H](O)[C@H]8O)[C@H]7O[C@H]7O[C@@H](C)[C@H](O)[C@@H](O)[C@H]7O)CC[C@]6(C)[C@H]5CC[C@]34C)N2C1` (stereo not given in full), for which the Potency is 10.1 µM (active).

With `CN1C2CCC(C)(C)C1CC(OC(=O)C(O)(c1cccs1)c1cccs1)C2` (stereo not given), the Potency entry was “inactive”.

Take `N#CCc1ccc(Cl)cc1`: the Potency result is “inactive”.

As to `CCc1ccccc1N`, the Potency entry was “inactive”.

With `CCCCCCCCCCCCN(C)C`, the Potency result is “inactive”.

Turning to `Cc1ccc(OP(=O)(Oc2ccccc2)Oc2ccccc2)cc1`, the Potency entry was “inactive”.

As for `CN(C1CCCCC1)C1CCCCC1`, the Potency entry is “inactive”.

For the molecule `O=C(OC1CCCCC1)c1ccccc1C(=O)OC1CCCCC1`, the Potency result is “inactive”.

In the case of `C1=CCC=C1`, the Potency entry was “inactive”.

Regarding `CC(C)(C)c1ccc(OP(=O)(Oc2ccccc2)Oc2ccccc2)cc1`, the Potency entry was “inactive”.

Consider `CC(C)CBr`, for which the Potency result was “inactive”.

For `C[C@]12CC[C@H]3[C@@H](CCC4=CC(=O)CC[C@@H]43)[C@@H]1CC[C@@H]2OC(=O)CCc1ccccc1`, the Potency entry is “inactive”.

`CC(C)(c1cc(Cl)c(O)c(Cl)c1)c1cc(Cl)c(O)c(Cl)c1`: the Potency was 38.9 µM (active).

In the case of `CC(C)N(C(=O)SC/C(Cl)=C/Cl)C(C)C`, the Potency entry was “inactive”.

For the molecule `CN(C)S(=O)(=O)N(SC(F)(Cl)Cl)c1ccccc1`, the Potency was 38.9 µM (active).

`CCSC(=O)N(CC)C1CCCCC1`: the Potency entry was “inactive”.

`O=C(O)C(Br)(Br)Br`: the Potency result is “inactive”.

For the molecule `Cc1cc(C)c(C2=C(OC(=O)CC(C)(C)C)C3(CCCC3)OC2=O)c(C)c1`, the Potency result was “inactive”.

As for `CC(C)CC(C)N` (stereo not given), the Potency entry was “inactive”.

`CCOP(=O)(O)C(N)=O`: the Potency entry is “inactive”.

On to `COCCOCCO`, for which the Potency result was “inactive”.

`Oc1ccc([C@H]2CNCc3c2ccc(O)c3O)cc1O`: the Potency result was “inactive”.

Turning to `CCCC[P+](CC)(CCCC)CCCC` (tested in a mixture with another compound), the Potency result was “inactive”.

`ClC(Cl)=C(c1ccc(Cl)cc1)c1ccccc1Cl`: the Potency result was “inactive”.

Consider `O=C1CN=C(c2ccccc2)c2cc(Cl)ccc2N1CC1CC1`, for which the Potency result is “inactive”.

`O=S(=O)(O)C(F)(F)C(F)(F)C(F)(F)C(F)(F)F`: the Potency result is “inactive”.

With `C=CC(=O)NCNC(=O)C=C`, the Potency result was “inactive”.

In the case of `SCc1ccco1`, the Potency result is “inactive”.

As to `CCC1(CC)C(=O)NC(=O)NC1=O`, the Potency entry is “inactive”.
